# Reference: PubChem BioAssay (NCATS)
# Records with an inconclusive call do not appear. Unmarked numbers belong to inactive results. Calls come from the whole dose curve; as a rule, active = well fitted inhibition curve with a large enough effect; inconclusive = small, poorly fitted or top-dose-only effect; inactive = no such curve, though single readings can be large or run the other way.
# Experiment: Primary qHTS for small molecule stabilizers of the endoplasmic reticulum resident proteome: Secreted ER Calcium Modulated Protein (SERCaMP) assay (AID 1508630)
# Conditions: SH-SY5Y GLuc-SERCaMP (Gaussia luciferase released on ER calcium loss) secretion, thapsigargin, luminescence; series mostly up to 38.4 µM; activity change, negative = inhibition: at the top concentration
# How it was run: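 The SH-SY5Y reporter protocol was run at 3 concentrations up to 38.3 uM (primary) or 11 concentrations (follow-up): 16 h compound, 100 nM thapsigargin for 4 h, then extracellular luciferase luminescence.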
# % is set by controls: 0 for no effect and ±100 for the full control effect.
row,SMILES,"activity change, negative = inhibition"
1,c1ccc2sc(SN3CCOCC3)nc2c1,46.2%
2,Cc1c(Nc2ncccc2C(=O)O)cccc1C(F)(F)F,-15.5%
3,COc1ccc(-c2cc(=S)ss2)cc1,-29.4%
4,COC(=O)C1=C(C)NC(C)=C(C(=O)OCC(C)=O)C1c1ccccc1[N+](=O)[O-] (centres undefined),8.92%
5,CCOc1ccc2nc(S(N)(=O)=O)sc2c1,25.3%
6,Cc1cc(O)c2ccccc2c1O,103%
7,O=C(O)c1ccccc1Nc1cccc(C(F)(F)F)c1,-20.8%
8,COC(=O)c1nc(Cl)c(Cl)nc1N,196%
9,CCCCCCOc1ccccc1C(N)=O,-5.27%
10,Clc1ccccc1-c1nc(-c2ccncc2)no1,-13.2%
11,O=C(/C=C/c1ccccc1)NCCO,-7.31%
12,O=C(O)Cc1cccc(-c2cc(CCCCCCc3ccc(O[C@H]4O[C@H](CO)[C@@H](O)[C@H](O)[C@@H]4O)c(-c4cccc(CC(=O)O)c4)c3)ccc2O[C@H]2O[C@H](CO)[C@@H](O)[C@H](O)[C@@H]2O)c1,-18.9% [at 0.478 µM]
13,O=C(Nc1ccc(C(=O)O)c(O)c1)c1ccccc1,-31.3%
14,COC(=O)Nc1nc2ccc(C(=O)C3CC3)cc2[nH]1,110%
15,C#CC1(O)CC[C@H]2[C@@H]3CCC4=CCCC[C@@H]4[C@H]3CC[C@@]21C (some centres undefined),-17.1%
16,CNC(=O)c1c(I)c(NC(=O)CCCCC(=O)Nc2c(I)c(C(=O)O)c(I)c(C(=O)NC)c2I)c(I)c(C(=O)O)c1I,-17.9%
17,S=c1[nH]c2ccccc2s1,-22.8% [at 76.3 µM]

row,SMILES,"activity change, negative = inhibition"
1,CCCSc1ccc2nc(NC(=O)OC)[nH]c2c1,42.7%
2,C/C(=N\O)c1ccc(OCC(=O)N2CCCCC2)cc1,12.3%
3,Cc1nc2ccccc2n1Cc1ccc(Cl)cc1,13.5%
4,O=C(CCN1CCN(CCO)CC1)N1c2ccccc2Sc2ccc(C(F)(F)F)cc21,34.9%
5,c1ccc(CCNc2nc(-c3ccccc3)cs2)cc1,36.7%
6,CCCCCCCC/C=C/C(=O)O,-26.1%
7,Cc1ccc(O)c(-n2nc3ccccc3n2)c1,21.7%
8,CN1CCN(c2cc3c(nn2)Oc2ccccc2N3C)CC1,9.68% [at 21.6 µM]
9,C#C[C@]1(O)CC[C@H]2[C@@H]3CCc4cc(O)ccc4[C@H]3CC[C@@]21C,30.1%
10,CC(C(=O)O)c1ccc(C(=O)c2cccs2)cc1 (centres undefined),-15.5%
11,Cc1[nH]cnc1CN1CCc2c(c3ccccc3n2C)C1=O,-26.7%
12,O=C(O)Cc1ccc(-c2ccccc2)cc1,-23.1%
13,COc1cc2c3cc1Oc1cc(ccc1O)C[C@@H]1c4c(cc(OC)c(O)c4Oc4ccc(cc4)C[C@@H]3N(C)CC2)CC[N+]1(C)C,25.2%
14,CCCCC1C(=O)N(c2ccccc2)N(c2ccc(O)cc2)C1=O (centres undefined),59.1%
15,CCCCCCCCCCCCCCCC(=O)OC(C)C,-27.8%
16,c1ccc2sc(SSc3nc4ccccc4s3)nc2c1,-30% [at 21.6 µM]
17,CC(C)(C)c1nnc(NS(=O)(=O)c2ccc(N)cc2)s1,-5.8%
